For experiment [1], the target named is Retinoic acid receptor RXR-alpha (Homo sapiens) (UniProt P19793). Briefly: ATG_RXRa_TRANS: Attagene TRANS-FACTORIAL HepG2 Assay for human Retinoid X Receptor alpha (RXRa) (AID 2283012; active means hit-call score of the fitted dose curve at least 0.9, where 1 is the maximum). An outline of the steps:
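Measures exogenous chimeric NR-GAL4 activity in transfected HepG2 liver cells after 24 h of dosing. Induced reporter mRNA was detected by RT-PCR with capillary electrophoresis, and gain of signal was analysed against DMSO.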

Experiment [2] addresses human Retinoid X Receptor beta (RXRb), RXRB (gene 6257) (UniProt P28702). Description: ATG_RXRb_TRANS: Attagene TRANS-FACTORIAL HepG2 Assay for human Retinoid X Receptor beta (RXRb) (AID 2283013; active means hit-call score of the fitted dose curve at least 0.9, where 1 is the maximum). A digest of the protocol: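 Chimeric receptor-Gal4 activity was assessed in transiently transfected human HepG2 cells after 24 h exposure. Transcripts from GAL4-UAS reporters were quantified by fluorescent RT-PCR and capillary electrophoresis, with DMSO as negative control and baseline.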

Experiment [3] deals with human Thyroid Receptor alpha (THRa1), THRA (gene 7067) (UniProt P10827). Description: ATG_THRa1_TRANS: Attagene TRANS-FACTORIAL HepG2 Assay for human Thyroid Receptor alpha (THRa1) (AID 2283014; active means hit-call score of the fitted dose curve at least 0.9, where 1 is the maximum). An outline of the steps:
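HepG2 cells transiently transfected with chimeric NR-Gal4 and GAL4-UAS reporter units, dosed 24 h. Reporter mRNA quantified by RT-PCR, fluorescent labeling, HpaI digestion and capillary electrophoresis; gain-of-signal fit versus DMSO.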

Read-out in experiment [4]: E-selectin (Homo sapiens) (UniProt P16581)
Description: BSK_3C_Eselectin: BioMAP Diversity Plus: 3C Assay for Eselectin Biomarker Activity (AID 2283015).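 On outcome: cell surface E-selectin protein quantified by ELISA 24 h after dosing.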 As to conditions: primary human endothelial cells (HUVEC); actives raise or lower the signal. An outline of the steps: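 Primary human umbilical vein endothelial cells (3C system), read 24 h after compound addition; E-selectin measured by ELISA. Bidirectional curve fitting against DMSO baseline; cytotoxicity by parallel SRB total-protein staining.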

Read-out in experiment [5]: Interleukin-1 alpha (IL1a), IL1A (gene 3552)
Description: BSK_BE3C_IL1a: BioMAP Diversity Plus: BE3C Assay for Interleukin-1 alpha (IL1a) Biomarker Activity (AID 2283016). As to conditions: primary human bronchial epithelial cells; actives raise or lower the signal. An outline of the steps:
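Signal from IL-1a ELISA, taken 24 h after chemical dosing of human bronchial epithelial cells, is compared with DMSO as baseline using bidirectional curve fitting.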

Read-out in experiment [6]: Monocyte Chemoattractant Protein-1 (MCP1), CCL2 (gene 6347)
Briefly: BSK_3C_MCP1: BioMAP Diversity Plus: 3C Assay for Monocyte Chemoattractant Protein-1 (MCP1) Biomarker Activity (AID 2283017). Particulars: primary human endothelial cells (HUVEC); actives raise or lower the signal. An outline of the steps: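 Human umbilical vein endothelial cells (3C system) exposed to chemicals for 24 h; MCP-1 quantified by ELISA against the DMSO baseline with bidirectional fitting, and parallel SRB staining used to assess cytotoxicity.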

Read-out in experiment [7]: Monocyte Chemoattractant Protein-1 (MCP1), CCL2 (gene 6347)
Description: BSK_4H_MCP1: BioMAP Diversity Plus: 4H Assay for Monocyte Chemoattractant Protein-1 (MCP1) Biomarker Activity (AID 2283018). Particulars: primary human endothelial cells (HUVEC); actives raise or lower the signal. A digest of the protocol: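 Endothelial cells from umbilical vein were treated with test chemical, then after 24 h MCP-1 levels were quantified by ELISA; endpoint values came from bidirectional fitting with DMSO as baseline of activity.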

Read-out in experiment [8]: Human Leukocyte Antigen - DR isotype (HLADR), HLA-DRA (gene 3122)
Description: BSK_3C_HLADR: BioMAP Diversity Plus: 3C Assay for Human Leukocyte Antigen - DR isotype (HLADR) Biomarker Activity (AID 2283019).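 On outcome: ELISA of cell-surface HLA-DR on HUVEC 24 h after dosing.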 Particulars: primary human endothelial cells (HUVEC); actives raise or lower the signal. An outline of the steps:
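HUVEC monoculture, HLA-DR measured by ELISA 24 h after chemical dosing. Fitted bidirectionally against DMSO baseline; parallel SRB staining assessed cytotoxicity, with 3C proliferation read by SRB at 48 h.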

Read-out in experiment [9]: Interleukin-8 (IL8), CXCL8 (gene 3576)
Description: BSK_3C_IL8: BioMAP Diversity Plus: 3C Assay for Interleukin-8 (IL8) Biomarker Activity (AID 2283020). Particulars: primary human endothelial cells (HUVEC); actives raise or lower the signal. An outline of the steps:
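Endothelial primary cells of human umbilical vein origin are dosed with chemical; after 24 h the IL-8 biomarker is measured by ELISA, and concentration–response is fitted in both directions versus DMSO.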

Read-out in experiment [10]: Monokine induced gamma interferon (MIG), CXCL9 (gene 4283)
Briefly: BSK_3C_MIG: BioMAP Diversity Plus: 3C Assay for Monokine induced gamma interferon (MIG) Biomarker Activity (AID 2283021). As to conditions: primary human endothelial cells (HUVEC); actives raise or lower the signal. An outline of the steps:
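Endothelial primary cells (human umbilical vein) are dosed with test chemical in the 3C system. MIG levels are measured by ELISA at 24 h and fitted in both directions relative to DMSO.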

Experiment [11] deals with human Vitamin D Receptor (VDR), VDR (gene 7421) (UniProt P11473). Description: ATG_VDR_TRANS: Attagene TRANS-FACTORIAL HepG2 Assay for human Vitamin D Receptor (VDR) (AID 2283022; active means hit-call score of the fitted dose curve at least 0.9, where 1 is the maximum). A digest of the protocol: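 HepG2 cells were transiently transfected with GAL4-UAS reporter units and a chimeric VDR-Gal4 construct, then dosed for 24 hours. Reporter mRNA was quantified by RT-PCR, fluorescent labeling, HpaI digestion and capillary electrophoresis; gain of signal analysed vs DMSO.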

A short description of experiment [12]: BSK_3C_SRB: Viability Assessment in the BioMAP Diversity Plus: 3C Assay (AID 2283023).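 Further: fitted both ways against DMSO so a hit may be signal rise or drop.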 Particulars: primary human endothelial cells (HUVEC). A digest of the protocol:
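Human umbilical vein endothelial cells in the 3C system, treated 24 h. Total protein measured by 0.1% sulforhodamine B staining after 10% TCA fixation, read at 560 nm; bidirectional fit versus DMSO.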

Read-out in experiment [13]: Matrix Metallopeptidase 1 (MMP1), MMP1 (gene 4312)
Description: BSK_BE3C_MMP1: BioMAP Diversity Plus: BE3C Assay for Matrix Metallopeptidase 1 (MMP1) Biomarker Activity (AID 2283024). As to conditions: primary human bronchial epithelial cells; actives raise or lower the signal. An outline of the steps:
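MMP1 signal, measured by ELISA after a 24 h chemical exposure of human primary bronchial epithelial cells, is analysed with bidirectional fitting using DMSO as negative control.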

Experiment [14] is described as follows: BSK_3C_Vis: BioMAP Diversity Plus: 3C Assay for Morphology Visualization (AID 2283025).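 Further: fitted both ways so gain or loss versus DMSO counts.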 As to conditions: primary human endothelial cells (HUVEC). A digest of the protocol: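 Morphology read by light microscopy serves as a background control for the multiplexed 3C assay in human umbilical vein endothelial cells, taken 24 h after dosing, with DMSO as the negative control and bidirectional curve fitting.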

Read-out in experiment [15]: Pselectin, SELP (gene 6403)
Briefly: BSK_4H_Pselectin: BioMAP Diversity Plus: 4H Assay for Pselectin Biomarker Activity (AID 2283026). Particulars: primary human endothelial cells (HUVEC); actives raise or lower the signal. An outline of the steps:
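Endothelial primary cells (human umbilical vein) are dosed, incubated 24 h, and assayed for surface P-selectin by ELISA; responses in either direction are fitted relative to the DMSO negative control.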

Experiment [16] can be described thus: BSK_4H_SRB: Viability Assessment in the BioMAP Diversity Plus: 4H Assay (AID 2283027).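 Further: cells exposed to compound for 24 h before staining.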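 On AC50: curves fitted both ways versus DMSO so AC50 may be loss or gain.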 Particulars: primary human endothelial cells (HUVEC). A digest of the protocol:
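Cytotoxicity readout: sulforhodamine B (0.1%) staining of total protein after 10% TCA fixation, measured at 560 nm in human umbilical vein endothelium at 24 h. DMSO set the baseline; fitting was bidirectional.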

A short description of experiment [17]: BSK_BE3C_SRB: Viability Assessment in the BioMAP Diversity Plus: BE3C Assay (AID 2283028). As to conditions: primary human bronchial epithelial cells. An outline of the steps:
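Human bronchial epithelial primary cells in confluent culture, 24 h after chemical dosing; total protein by 0.1% SRB staining after 10% TCA fixation, read at 560 nm. Bidirectional fitting versus DMSO baseline.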

Read-out in experiment [18]: Thrombomodulin, THBD (gene 7056)
Description: BSK_3C_Thrombomodulin: BioMAP Diversity Plus: 3C Assay for Thrombomodulin Biomarker Activity (AID 2283029). Particulars: primary human endothelial cells (HUVEC); actives raise or lower the signal. An outline of the steps: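 Endothelial cells from umbilical vein are dosed with test chemical and incubated 24 h. Thrombomodulin is then quantified by ELISA, with DMSO serving as negative control and activity baseline.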

Read-out in experiment [19]: Urokinase-type plasminogen activator receptor (uPAR), PLAUR (gene 5329)
Description: BSK_4H_uPAR: BioMAP Diversity Plus: 4H Assay for Urokinase-type plasminogen activator receptor (uPAR) Biomarker Activity (AID 2283030). As to conditions: primary human endothelial cells (HUVEC); actives raise or lower the signal. An outline of the steps: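 Human umbilical vein endothelial cells in the 4H system, 24 h after chemical dosing. Cell-surface uPAR measured by ELISA, fitted in both directions versus DMSO; cytotoxicity checked by SRB total protein in parallel cultures.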

Read-out in experiment [20]: Vascular endothelial growth factor receptor 2 (Homo sapiens) (UniProt P35968)
Description: BSK_4H_VEGFRII: BioMAP Diversity Plus: 4H Assay for Vascular endothelial growth factor receptor 2 (VEGFR2) Biomarker Activity (AID 2283031). Particulars: primary human endothelial cells (HUVEC); actives raise or lower the signal. An outline of the steps: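 Primary human umbilical vein endothelial cells (4H system), 24 h exposure; cell-surface VEGFR2 measured by ELISA. Bidirectional fitting versus DMSO; cytotoxicity checked in parallel by SRB total-protein staining.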

A word on the AC50: it is the midpoint of the concentration-response curve, whichever way the signal moves.

Each structure is given as a SMILES string. Inconclusive results are not listed. Activity calls are given as the source filed them. How the source made its calls, unless noted: active means hit-call score of the fitted dose curve at least 0.9, where 1 is the maximum; inactive means score below 0.9.

Chain of human Thyroid Receptor alpha (THRa1), THRA (gene 7067) (P10827 whole entry, looked up, the tested form may be a part): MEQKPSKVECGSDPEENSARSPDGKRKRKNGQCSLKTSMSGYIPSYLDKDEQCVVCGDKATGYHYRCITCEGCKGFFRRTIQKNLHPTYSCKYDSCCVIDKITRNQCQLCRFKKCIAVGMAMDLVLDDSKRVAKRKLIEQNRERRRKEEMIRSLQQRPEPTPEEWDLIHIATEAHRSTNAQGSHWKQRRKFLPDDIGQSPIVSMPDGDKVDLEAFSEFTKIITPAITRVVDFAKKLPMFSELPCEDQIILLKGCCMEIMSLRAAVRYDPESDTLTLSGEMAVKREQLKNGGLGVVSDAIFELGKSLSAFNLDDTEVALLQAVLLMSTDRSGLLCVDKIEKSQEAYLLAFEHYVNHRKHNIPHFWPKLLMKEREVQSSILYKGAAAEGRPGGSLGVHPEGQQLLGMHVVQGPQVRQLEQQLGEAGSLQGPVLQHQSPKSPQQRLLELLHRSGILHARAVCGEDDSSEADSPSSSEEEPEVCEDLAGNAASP
Chain of Retinoic acid receptor RXR-alpha (Homo sapiens) (P19793 whole entry, looked up, the tested form may be a part): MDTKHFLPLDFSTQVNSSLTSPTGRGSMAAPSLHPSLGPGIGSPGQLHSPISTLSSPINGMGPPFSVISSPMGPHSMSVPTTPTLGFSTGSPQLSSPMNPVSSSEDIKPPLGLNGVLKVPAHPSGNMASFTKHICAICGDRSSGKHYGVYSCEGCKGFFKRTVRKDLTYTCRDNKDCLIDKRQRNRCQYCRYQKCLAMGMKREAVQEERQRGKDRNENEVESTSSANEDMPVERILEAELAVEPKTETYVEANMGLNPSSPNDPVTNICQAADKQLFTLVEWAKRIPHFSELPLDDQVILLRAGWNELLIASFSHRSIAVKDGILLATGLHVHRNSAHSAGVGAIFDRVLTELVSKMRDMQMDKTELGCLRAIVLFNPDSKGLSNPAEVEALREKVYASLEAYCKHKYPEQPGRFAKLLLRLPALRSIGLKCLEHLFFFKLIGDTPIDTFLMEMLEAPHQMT
Chain of E-selectin (Homo sapiens) (P16581 whole entry, looked up): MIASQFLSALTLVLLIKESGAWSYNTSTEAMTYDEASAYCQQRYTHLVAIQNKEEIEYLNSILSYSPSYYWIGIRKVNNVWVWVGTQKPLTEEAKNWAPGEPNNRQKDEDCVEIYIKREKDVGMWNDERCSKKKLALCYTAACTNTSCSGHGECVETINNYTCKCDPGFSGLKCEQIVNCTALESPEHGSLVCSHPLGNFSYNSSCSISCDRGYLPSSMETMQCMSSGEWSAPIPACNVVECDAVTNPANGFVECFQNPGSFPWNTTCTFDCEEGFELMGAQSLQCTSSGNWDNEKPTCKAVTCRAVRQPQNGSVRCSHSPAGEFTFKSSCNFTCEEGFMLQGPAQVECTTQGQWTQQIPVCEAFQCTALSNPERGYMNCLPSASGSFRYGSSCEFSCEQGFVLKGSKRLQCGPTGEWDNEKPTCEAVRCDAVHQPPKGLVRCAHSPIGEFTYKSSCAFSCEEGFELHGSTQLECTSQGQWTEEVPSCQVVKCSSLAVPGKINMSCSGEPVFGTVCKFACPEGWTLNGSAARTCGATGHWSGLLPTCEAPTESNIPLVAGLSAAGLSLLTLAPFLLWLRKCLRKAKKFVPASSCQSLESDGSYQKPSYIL
Chain of human Vitamin D Receptor (VDR), VDR (gene 7421) (P11473 whole entry, looked up, the tested form may be a part): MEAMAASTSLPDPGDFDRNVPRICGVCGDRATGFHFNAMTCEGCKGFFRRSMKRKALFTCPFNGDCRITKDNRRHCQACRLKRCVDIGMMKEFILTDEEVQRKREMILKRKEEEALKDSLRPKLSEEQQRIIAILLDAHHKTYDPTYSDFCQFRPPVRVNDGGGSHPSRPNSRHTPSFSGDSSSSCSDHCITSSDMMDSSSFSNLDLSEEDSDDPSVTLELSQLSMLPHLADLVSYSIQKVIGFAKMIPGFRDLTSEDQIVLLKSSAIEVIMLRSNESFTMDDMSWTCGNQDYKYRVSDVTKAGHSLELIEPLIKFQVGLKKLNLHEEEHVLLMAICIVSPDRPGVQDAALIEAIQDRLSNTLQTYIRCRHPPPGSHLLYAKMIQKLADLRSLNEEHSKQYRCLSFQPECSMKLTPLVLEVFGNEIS
Chain of human Retinoid X Receptor beta (RXRb), RXRB (gene 6257) (P28702 whole entry, looked up, the tested form may be a part): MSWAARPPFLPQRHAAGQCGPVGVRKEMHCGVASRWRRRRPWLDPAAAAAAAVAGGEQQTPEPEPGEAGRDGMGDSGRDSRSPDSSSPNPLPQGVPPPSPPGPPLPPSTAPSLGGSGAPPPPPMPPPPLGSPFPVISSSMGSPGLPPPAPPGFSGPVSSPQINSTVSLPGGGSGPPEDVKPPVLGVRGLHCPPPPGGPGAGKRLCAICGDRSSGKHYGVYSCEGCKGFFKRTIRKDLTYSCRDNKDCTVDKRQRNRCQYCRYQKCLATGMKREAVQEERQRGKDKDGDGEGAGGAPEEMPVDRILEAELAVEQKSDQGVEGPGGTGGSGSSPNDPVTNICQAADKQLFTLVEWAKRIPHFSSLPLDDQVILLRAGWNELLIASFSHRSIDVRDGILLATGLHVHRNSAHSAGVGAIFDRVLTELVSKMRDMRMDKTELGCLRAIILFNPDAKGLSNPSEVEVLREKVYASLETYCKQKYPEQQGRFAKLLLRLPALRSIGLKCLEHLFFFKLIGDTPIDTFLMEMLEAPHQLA

`CNCc1cc(F)ccc1Oc1ccc(Cl)c(Cl)c1`: the result in experiment [1], in experiment [2], in [3], in [5], in experiment [10] and in experiment [11] was inactive. The result in experiment [13], in experiment [14], in experiment [17], in experiment [18] and in experiment [20] was inactive. Further, the concentration at half-maximal activity (AC50) in experiment [4] is 4.88 µM (active); in experiment [6] it was 20 µM (active); in experiment [7], 11.6 µM (active); in experiment [8] it was 32.4 µM (active); in experiment [9], 20 µM (active); in experiment [12], 27.6 µM (active). Moreover, the AC50 in experiment [15] is 26 µM (active); in experiment [16], 26.1 µM (active); in experiment [19], 26.9 µM (active).
Take `CC1=C(/C=C/C(C)=C/C=C/C(C)=C/CO)C(C)(C)CCC1`: the AC50 in [1] was 1.87 µM (active); in experiment [2], 0.474 µM (active); in experiment [4], 19.3 µM (active); in [8] it was 25.3 µM (active). Moreover, the result in [5], in experiment [6], in experiment [7], in experiment [9], in experiment [10] and in experiment [11] was inactive. Further, the outcome in experiment [12], in experiment [13], in experiment [14], in experiment [15], in experiment [16] and in experiment [17] was inactive. Besides, the outcome in [18], in experiment [19] and in [20] was inactive.
As for `CC1(C)NC(=O)NC1=O`, the compound was classed as inactive in experiment [1], in experiment [2], in experiment [3], in experiment [4], in [5] and in experiment [6]. The outcome in experiment [7], in [9], in experiment [10], in experiment [11], in [12] and in experiment [13] was inactive. In addition, the outcome in experiment [14], in experiment [15], in [16], in [18], in [19] and in [20] was inactive.
As to `NS(=O)(=O)c1cc2c(cc1Cl)NCNS2(=O)=O`, the result in experiment [1], in experiment [2], in experiment [4], in experiment [5], in experiment [6] and in [7] was inactive. The outcome in experiment [8], in experiment [9], in experiment [10], in experiment [11], in experiment [12] and in [13] was inactive. The result in [14], in experiment [15], in [16], in experiment [17], in experiment [18] and in experiment [19] was inactive. Besides, the outcome in experiment [20] was inactive.
Regarding `COc1cccc2c1C(=O)c1c(O)c3c(c(O)c1C2=O)C[C@@](O)(C(=O)CO)C[C@@H]3O[C@H]1C[C@H](N)[C@H](O)[C@H](C)O1`, the compound was classed as inactive in experiment [1] and in experiment [11]. For the same compound, the AC50 in experiment [2] is 0.0616 µM (active); in experiment [3], 32.9 µM (active).
As to `Nc1nc(N)c2nc(CNc3ccc(C(=O)N[C@@H](CCC(=O)O)C(=O)O)cc3)cnc2n1`, the compound was called inactive in experiment [1], in experiment [2], in experiment [3], in experiment [4], in experiment [5] and in [6]. Besides, the result in experiment [7], in [8], in [9], in experiment [10], in experiment [11] and in experiment [12] was inactive. The outcome in experiment [13], in experiment [14], in experiment [15], in experiment [16], in [18] and in experiment [19] was inactive. Moreover, the outcome in experiment [20] was inactive.
As to `Nc1ccc2c(c1)C(=O)c1ccccc1C2=O`, the compound was called inactive in [1], in experiment [2], in experiment [3], in [4], in experiment [5] and in experiment [6]. Moreover, the outcome in [7], in [8], in experiment [9], in experiment [10], in experiment [12] and in [13] was inactive. Besides, the outcome in experiment [14], in experiment [15], in [16], in experiment [18], in experiment [19] and in [20] was inactive.

(Values after PubChem BioAssay (EPA / NIEHS).)
